We go through 14 molecules from PubChem BioAssay (NCI).

About 83,000 compounds went through this panel and 20% of them were active in at least one assay; those are over-represented in the sample as a whole.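 The endpoint reported here, percent growth, reads 100 for growth as untreated, 0 for no net growth and -100 for all cells dead.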 A number with no mark means an inactive call. Activity calls are given as the source filed them. How the source made its calls: active means growth percent below 10; inactive means the rest.

Test systems include RPMI-8226 leukemia; OVCAR-8 ovarian; OVCAR-5 ovarian; OVCAR-4 ovarian; SK-OV-3 ovarian; IGROV1 ovarian; OVCAR-3 ovarian; HS 578T breast; NCI/ADR-RES ovarian; T-47D breast.
Holding throughout (experiment): NCI-60 one-dose screen, 48 h (100 = growth as untreated, 0 = no growth, -100 = all killed)
Details in all cases: 10 µM

With `CN(C)CCOc1nc2ccccc2c2c1-c1ccc(Cl)cc1C2=O`, the growth in the experiment with RPMI-8226 leukemia is -23.4% (active); with OVCAR-8 ovarian it was 2.21% (active); with OVCAR-5 ovarian it was 18.3%; in the experiment with OVCAR-4 ovarian it was -6.28% (active); in the experiment with SK-OV-3 ovarian, 11.5%; in the experiment with IGROV1 ovarian it was -27.9% (active). The growth was -21.4% (active) in the experiment on OVCAR-3 ovarian, -13.3% (active) with HS 578T breast, -6.87% (active) in the experiment with NCI/ADR-RES ovarian and 11.9% in the experiment with T-47D breast.
`CC(=O)c1nc2ccccc2n1CCN1CCN(C)CC1`: the growth in the experiment with RPMI-8226 leukemia was 3.09% (active); in the experiment with OVCAR-8 ovarian, 34.8%; with OVCAR-5 ovarian, 53.7%; with OVCAR-4 ovarian it was 64.6%; in the experiment with SK-OV-3 ovarian, 27.4%; with IGROV1 ovarian, 39.3%. The growth in the experiment with OVCAR-3 ovarian was 4.3% (active); in the experiment on HS 578T breast it was 48.3%; in the experiment on NCI/ADR-RES ovarian, 97%; in the experiment with T-47D breast, 33.4%.
`COc1cccc(NC(=O)c2sc3nc4c(cc3c2N)C(O)CCC4)c1` (stereo not given): the growth in the experiment on RPMI-8226 leukemia is 7.49% (active); in the experiment with OVCAR-8 ovarian, 17.5%; in the experiment with OVCAR-5 ovarian, 50.3%; in the experiment on OVCAR-4 ovarian, 49.1%; with SK-OV-3 ovarian, 24%; with IGROV1 ovarian, 27.7%. The growth with OVCAR-3 ovarian was -34.6% (active); in the experiment on HS 578T breast, 29.7%; in the experiment on NCI/ADR-RES ovarian it was 8.86% (active); in the experiment with T-47D breast it was 62.1%.
With `COc1ccc(-c2nn(-c3cccc(NC(=O)Nc4ccc(Cl)c(C(F)(F)F)c4)c3)cc2-c2ccncc2)cc1Cl`, the growth in the experiment with RPMI-8226 leukemia is -19.2% (active); in the experiment with OVCAR-8 ovarian, 1.48% (active); with OVCAR-5 ovarian it was 39.8%; in the experiment on OVCAR-4 ovarian, 21.7%; in the experiment with SK-OV-3 ovarian, 16.7%; with IGROV1 ovarian, 15.7%. The growth was -2.03% (active) with OVCAR-3 ovarian, 33.8% with HS 578T breast, 9.26% (active) in the experiment on NCI/ADR-RES ovarian and -6.17% (active) with T-47D breast.
For the molecule `Cc1ccc(C(=O)N2C/C(=C/c3ccc(F)cc3)C(=O)/C(=C/c3ccc(F)cc3)C2)cc1`, the growth in the experiment on RPMI-8226 leukemia was -18% (active); with OVCAR-8 ovarian, 91.4%; in the experiment on OVCAR-5 ovarian it was 110%; with OVCAR-4 ovarian it was 87.7%; with SK-OV-3 ovarian it was 92.5%; in the experiment with IGROV1 ovarian, 102%. Moreover, the growth in the experiment on OVCAR-3 ovarian was 101%; in the experiment on HS 578T breast, 107%; in the experiment with NCI/ADR-RES ovarian, 82%; with T-47D breast, 81.9%.
Turning to `COc1ccc(-c2nc3sc(-c4ccc(OC)cc4)c(-c4ccc(OC)cc4)n3c2/C=C/c2ccc(C(C)C)cc2)cc1`, the growth with RPMI-8226 leukemia was 97.4%; in the experiment with OVCAR-8 ovarian, 97%; in the experiment on OVCAR-5 ovarian it was 94.6%; in the experiment on OVCAR-4 ovarian, 90.8%; in the experiment with SK-OV-3 ovarian it was 97.4%; in the experiment with IGROV1 ovarian, 111%. Moreover, the growth was 100% in the experiment with OVCAR-3 ovarian, 89.4% in the experiment on HS 578T breast, 106% in the experiment with NCI/ADR-RES ovarian and 97.2% with T-47D breast.
For `CCN(CC)CCCC(C)Nc1ccc2ccc(Cl)cc2n1` (stereo not given), the growth in the experiment with RPMI-8226 leukemia was 97.3%; with OVCAR-8 ovarian, 94.4%; with OVCAR-5 ovarian, 102%; in the experiment with OVCAR-4 ovarian it was 116%; in the experiment on SK-OV-3 ovarian, 104%; in the experiment on IGROV1 ovarian, 101%. The growth with OVCAR-3 ovarian is 97.8%; with HS 578T breast, 90.8%; in the experiment with NCI/ADR-RES ovarian it was 98%; in the experiment on T-47D breast it was 93.1%.
`COc1ccc(-c2nc(-c3nc4ccc(OC)cc4[nH]3)cc3c2[nH]c2ccccc23)cc1`: the growth in the experiment with RPMI-8226 leukemia is -28.2% (active); in the experiment with OVCAR-8 ovarian, 17.5%; in the experiment with OVCAR-5 ovarian, 90%; in the experiment with OVCAR-4 ovarian it was 52.8%; in the experiment with SK-OV-3 ovarian, 99.2%; with IGROV1 ovarian, 21.1%. The growth in the experiment on OVCAR-3 ovarian was 51.9%; in the experiment on HS 578T breast, 18.8%; in the experiment on NCI/ADR-RES ovarian, 32.9%; in the experiment with T-47D breast, 25.5%.
In the case of `CC(=O)n1c(-c2ccc(Cl)c(Cl)c2)cn(-c2ccc(Cl)cc2)c1=O`, the growth was -10.9% (active) in the experiment on RPMI-8226 leukemia; 20.8% in the experiment with OVCAR-8 ovarian; 42.4% in the experiment with OVCAR-5 ovarian; 5.33% (active) in the experiment on OVCAR-4 ovarian; 19.1% with SK-OV-3 ovarian; 4.07% (active) in the experiment with IGROV1 ovarian. Besides, the growth is 3.73% (active) in the experiment on OVCAR-3 ovarian, -15.5% (active) in the experiment with HS 578T breast, 11.8% in the experiment on NCI/ADR-RES ovarian and -47.1% (active) with T-47D breast.
For the molecule `Cc1cc(C)c2c(n1)sc1c(Nc3ccc(Cl)cc3)ncnc12`, the growth with RPMI-8226 leukemia was 23.7%; in the experiment on OVCAR-8 ovarian, 4.06% (active); with OVCAR-5 ovarian, 29%; in the experiment with OVCAR-4 ovarian, 84.4%; in the experiment on SK-OV-3 ovarian, 35.2%; in the experiment on IGROV1 ovarian, 70.8%. For the same molecule, the growth in the experiment with OVCAR-3 ovarian is 33.3%; in the experiment on HS 578T breast, 76.5%; with NCI/ADR-RES ovarian, 15.1%; in the experiment with T-47D breast, 23.4%.
As to `c1ccc(CSc2nnc3c4c5c(sc4nc(-c4cccnc4)n23)CCCCCC5)cc1`, the growth in the experiment on RPMI-8226 leukemia is 20.1%; with OVCAR-8 ovarian it was 20.3%; with OVCAR-5 ovarian it was 95.2%; in the experiment with OVCAR-4 ovarian, 27.3%; in the experiment with SK-OV-3 ovarian it was 71.2%; in the experiment with IGROV1 ovarian it was 77%. Also, the growth is 36.4% in the experiment with OVCAR-3 ovarian, 86.2% in the experiment with HS 578T breast, 100% in the experiment with NCI/ADR-RES ovarian and 14% with T-47D breast.
As for `COc1ccc2c(c1)O/C(=C\c1ncc([N+](=O)[O-])n1C)C2=O`, the growth in the experiment on RPMI-8226 leukemia was -1.22% (active); in the experiment on OVCAR-8 ovarian, -20.8% (active); in the experiment with OVCAR-5 ovarian, -14.7% (active); in the experiment with OVCAR-4 ovarian, -11.6% (active); in the experiment with SK-OV-3 ovarian, -15.9% (active); with IGROV1 ovarian it was -25% (active). Moreover, the growth in the experiment with OVCAR-3 ovarian was -24.8% (active); in the experiment with HS 578T breast, -21.1% (active); with NCI/ADR-RES ovarian it was 1.07% (active); with T-47D breast, 76.5%.
Regarding `CN(C)CCNC(=O)c1cccn2c(=O)c3cc4ccccc4cc3nc12`, the growth with RPMI-8226 leukemia was -29.2% (active); in the experiment with OVCAR-8 ovarian it was -9.49% (active); with OVCAR-5 ovarian, 29.6%; in the experiment on OVCAR-4 ovarian, -3.24% (active); in the experiment on SK-OV-3 ovarian, 19.5%; in the experiment on IGROV1 ovarian it was 19.3%. The growth in the experiment on OVCAR-3 ovarian was -15.3% (active); in the experiment with HS 578T breast, -14.5% (active); in the experiment on NCI/ADR-RES ovarian, 5.94% (active); with T-47D breast, 5.57% (active).
In the case of `NC(=S)N=Nc1c(O)c2ccccc2c2ccccc12`, the growth in the experiment with RPMI-8226 leukemia was 58.7%; in the experiment with OVCAR-8 ovarian, 36%; with OVCAR-5 ovarian, 107%; in the experiment with OVCAR-4 ovarian, 73.6%; with SK-OV-3 ovarian, 92.3%; in the experiment with IGROV1 ovarian it was 68.9%. Moreover, the growth is 29.9% in the experiment on OVCAR-3 ovarian, 62% in the experiment with HS 578T breast, 27.1% in the experiment on NCI/ADR-RES ovarian and 68.3% with T-47D breast.
